Pf growth 48h: Primary qHTS for delayed death inhibitors of the malarial parasite plastid, 48 hour incubation | P. falciparum luciferase growth in erythrocytes, 48 h | Potency, µM (top dose mostly 28.7 µM), for the others: top-dose activity change, negative = inhibition, most hits filed as inhibitors | hit rate 5.9% among 310,000 | AID 504832, 2011; note: potency is the fitted concentration of half-maximal effect; % is set by controls: 0 for no effect and ±100 for the full control effect
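Firefly luciferase activity from engineered P. falciparum reports growth; inhibitors lower the luminescent signal. Cultures contained 2% hematocrit erythrocytes at 0.1% final parasitemia.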
CHX counter: Cycloheximide Counterscreen for Small Molecule Inhibitors of Shiga Toxin. cell reporter, cycloheximide protein synthesis inhibition counterscreen. max response, %. hit rate 12% among 300,000; in the data active = max response mostly above about 13%, no sharp cut-off; inactive = mostly below about 14%; note: read at 38.3 µM for the half of the compounds with a filed dose; 0% is about no effect
AMA1-RON2 inh: qHTS for Inhibitors of AMA1-RON; Towards Development of Antimalarial Drug Lead: Primary Screen; Plasmodium falciparum AMA1 (3D7) - RON2 peptide interaction; AlphaScreen AMA1-biotinylated RON2 peptide binding; Potency, µM (series often up to 58.2 µM), inactives show at the top dose activity change, negative = inhibition, actives largely listed as inhibitors; hit rate 0.2% among 360,000; AID 720542, 2013;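 note: potency is the fitted concentration of half-maximal effect; 0% = vehicle wells and -100% = peptide control; nearly all actives have a fitted effect of over 45% in size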
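AMA1 (3D7) with his tag at 25 nM final met compounds first, then biotinylated RON2 peptide at 25 nM; detection used donor plus acceptor beads, 10 µg/mL apiece, read by AlphaScreen after 30 min at room temperature.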
Pf growth 96h: Primary qHTS for delayed death inhibitors of the malarial parasite plastid, 96 hour incubation; P. falciparum luciferase reporter growth, 96 h; Potency, µM (titrated, usually from 28.7 µM), without a hit: top-dose activity change, negative = inhibition, actives largely listed as inhibitors; hit rate 6.9% among 320,000; note: potency is the fitted concentration of half-maximal effect; % is set by controls: 0 for no effect and ±100 for the full control effect
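Readout is luminescence from an integrated firefly luciferase in P. falciparum. Red cells, 2% hematocrit and 0.05% parasitemia final, were cultured with compound through two parasite generations (96 hours) at 37 C, 5% CO2.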
SARS PLpro yeast: qHTS of Yeast-based Assay for SARS-CoV PLP. S. cerevisiae expressing SARS-CoV PLpro, growth rescue. Potency, µM (series often up to 32.9 µM), inactives show at the top dose activity, positive = growth rescue, hits mostly activators. hit rate 0.19% among 330,000; calls by dose curve; note: potency is the fitted concentration of half-maximal effect; 0% is about no effect; nearly all actives have a fitted effect of over 55% in size
Shiga inhibitor: A qHTS for Small Molecule Inhibitors of Shiga Toxin. Vero cells, Shiga toxin protein synthesis inhibition reporter. inhibition, % at 38.7 µM. hit rate 9.2% among 290,000. AID 2315, 2010; in the data active = inhibition mostly above about 28%, no sharp cut-off; inactive = mostly below about 43%; note: 0% is about no effect
The depositor's hits bear a star; ? = inconclusive; · = no result given; [ ] = remark or other dose. Hits are enriched below; roughly 19% of the tested compounds scored in any of these assays. Unless noted, calls come from the whole dose curve; as a rule, active = well fitted curve in the direction sought with a large enough effect; inconclusive = small, poorly fitted or top-dose-only effect, or another doubt; inactive = no such curve, though single readings can be large; an effect the other way counts as inactive or inconclusive.

SMILES	Pf growth 48h	CHX counter	AMA1-RON2 inh	Pf growth 96h	SARS PLpro yeast	Shiga inhibitor
Cc1ccc(Nc2nc(=O)c3cccnc3s2)cc1	95%	26*	3%	7%	-2%	72*
COc1ccc(C(=O)N(C)CC2CCN(CCc3cccc(C(F)(F)F)c3)CC2)cc1C	?	-2	4%	38%	0%	9
COc1ccc(-c2c(C(=O)c3ccc(Br)cc3)[nH]c(N)c2C(=O)c2ccccc2)cc1OC	·	·	10%	·	·	·
CCCCCCCCCC(=O)O[C@H]1CC[C@H]2[C@@H]3CCC4=CC(=O)CC[C@@H]4[C@H]3CC[C@]12C	-11%	5	·	6%	·	1
Cc1ccc(S(=O)(=O)Nc2cccc(S(=O)(=O)Nc3ccccc3C(=O)O)c2)c(C)c1	·	·	-6%	·	-7%	·
CCOC(=O)c1ccc(N2C(=O)c3n[nH]c(C)c3C2c2ccc(OC)cc2OC)cc1 (stereo not drawn)	?	-2	5%	12µM*	10%	-2
Cc1cc(/C=C(/C#N)c2cccc(F)c2)c(C)n1-c1cccnc1	?	45*	-21%	·	-25%	59*
Cc1ccc2nc3c(cc(S(=O)(=O)c4ccccc4)c(=N)n3C3CCCC3)c(=O)n2c1	·	·	19%	·	·	·
Cc1cc(C)c(C#N)c(SCC(=O)Nc2ccccc2C)n1	-2%	11	-7%	-1%	0%	9
Cc1ccc(-c2nc(N3CCN(S(=O)(=O)c4ccc(F)cc4)CC3)c3ccc(Cl)cc3n2)cc1	·	-7	·	·	·	-17
Cc1ccc(C(=O)N/N=C\c2ccc(-c3ccc([N+](=O)[O-])cc3)o2)cn1	?	5	2%	6%	-2%	26
COc1ccc(/C=N/NC(=O)c2cccnc2)c2ccccc12	-5%	-2	6%	30%	-3%	-6
COc1ccc2cc3cc(C(=O)NCCCN4CCC(C)CC4)oc3nc2c1	?	43*	14%	-31%	2%	128*
Cn1nc(C(F)(F)F)c(C(=O)Nc2ccc(F)cc2F)c1Sc1ccc(C(F)(F)F)cc1	?	-3	8%	8.3µM*	3%	-3
CC(C)(C)n1nnnc1C(c1cccs1)N1CCCC2(CCCCC2)C1 (stereo not drawn)	5.2µM*	-4	?	?	-53%	-2
O=C(NCCc1ccccc1F)C1CC(=O)N(c2ccc3c(c2)OCCO3)C1 (stereo not drawn)	·	·	-6%	·	·	·
CCOC(=O)c1nc(S(C)(=O)=O)ncc1Cl	-7%	26*	1%	?	-23%	25
O=C(CCC(=O)N1CCOc2ccccc21)NCc1cccnc1	6%	-4	5%	6%	3%	6
COC(=O)Cn1c2ccc(OC)cc2c2nc(C)sc21	11%	14	1%	33%	-1%	12
Cc1ccnc(N2C(=O)OC(C)(C)C2(C)O)c1 (stereo not drawn)	14%	-1	2%	8.3µM*	-2%	-1
Clc1cccc2c1Sc1ccccc1CC2N1CCNCC1 (stereo not drawn)	?	-10	-16%	10µM*	-42%	-25
COc1ccccc1C1=NNC(=Nc2cccc(S(=O)(=O)N(C)C)c2)SC1	1.9µM*	3	16%	?	-3%	-5
COc1ccc(Cc2nnc(Nc3ccc(Cl)cc3)[nH]c2=O)cc1	?	18*	-2%	?	-1%	16
Cc1cc(=O)[nH]c(N/N=C/c2ccc(OC(=O)c3cccnc3)cc2)n1	6%	-2	11%	38%	0%	-18
OC(c1ccccc1)(c1nc(-c2ccccc2)cs1)C(F)(F)F (stereo not drawn)	·	·	19%	·	·	·
SMILES	Pf growth 48h	CHX counter	AMA1-RON2 inh	Pf growth 96h	SARS PLpro yeast	Shiga inhibitor
NC(=O)c1cccc(C(N)=O)n1	8%	-1	-9%	8.3µM*	-6%	13
CCCOc1ccccc1N1C(=O)CC(N(O)c2ccccc2)C1=O (stereo not drawn)	1%	14*	-8%	20%	-1%	28
Cc1c(NC(=S)NNC(=O)CCC(=O)O)c(=O)n(-c2ccccc2)n1C	8%	-5	71%	32%	1%	2
O=C(NCCCN1CCCC1=O)c1c(O)nc2sccn2c1=O	?	·	-4%	1%	-1%	·
O=C(NC12CC3CC(CC(C3)C1)C2)N(Cc1ccccc1)Cc1ccncc1	?	-2	0%	-25%	-1%	-10
CCCCN(C(=O)CCC(=O)Nc1cc(C)on1)C(C(=O)NC(C)(C)CC)c1cccc(OC)c1OC (stereo not drawn)	?	-2	-5%	-27%	-1%	-8
c1ccc(C2COC(c3cccs3)=N2)cc1 (stereo not drawn)	0%	23*	6%	24%	-1%	39
Cc1ccc(NC(=O)COC(=O)c2ccccc2F)cc1S(=O)(=O)N1CCCCC1	-1%	·	16%	71%	-1%	·
CCc1ccc(CN(C)C(=O)C2CCC(=O)N(CC3CCCCC3)C2)cc1 (stereo not drawn)	?	38*	-13%	13µM*	-4%	11
CNC(=S)NNC(=O)c1ccccc1Br	-16%	0	25%	9.3µM*	17%	-10
COc1ccccc1/C=C/C(=O)Nc1ccc2c(c1)OCCO2	327%	56*	5%	13µM*	-60%	99*
NS(=O)(=O)c1ccc(N/N=C/c2cn(-c3ccccc3)nc2-c2cccs2)cc1	0.19µM*	9.3*	-14%	0.066µM*	-22%	39*
COC(=O)c1ccc(COC(=O)c2ccccn2)cc1	3%	38*	-9%	·	-7%	86*
CC(C)N1CCN(CC#Cc2ccccc2)CC1CCO (stereo not drawn)	18%	10	9%	-11%	1%	14
CC(C)(C)c1ccc(OCC(=O)N(Cc2cccs2)C2CCS(=O)(=O)C2)cc1 (stereo not drawn)	?	-2	-6%	?	-2%	-4
O=c1c2ccccc2nnn1-c1ccc(Br)cc1	127%	44*	-7%	147%	1%	97*
C=CCn1cc(C(=O)OC)c(=O)c2cc(S(=O)(=O)N3CCCCCC3)ccc21	?	2	8%	0%	3%	37
NS(=O)(=O)c1ccc(CNc2ccc3ccccc3n2)cc1	46%	12	2%	40%	14%	88*
O=C(O)CCCC/C=C(\c1ccccc1)c1cccnc1	-14%	·	·	1.7µM*	·	·
CCC(=NCc1ccco1)c1c(C(F)(F)F)[nH]n(-c2nc3ccccc3s2)c1=O	·	45*	6%	72%	7%	52*
Cc1csc2nc(SCC(=O)N3CCN(c4ccccc4)CC3)[nH]c(=O)c12	-9%	2	-18%	5%	-2%	-3
CCCCn1c(SCC(=O)N(C)C)nnc1-c1ccncc1	43%	-4	5%	0%	1%	20
CCc1ccn2cc(-c3cc(-c4ccccc4)no3)nc2c1	-83%	37*	-8%	-7%	-4%	23
C#CCOCCOCCOCCNc1nc(N2CCN(C(=O)[C@H]([C@@H](C)CC)n3cc([C@@H](N)CO)nn3)CC2)nc(N2CCN(C(=O)[C@H](Cc3cc4ccccc4[nH]3)n3cc([C@@H](N)C(C)CC)nn3)CC2)n1 (stereo partly drawn)	?	-1	·	?	-3%	-4
OC[C@@H]1CN(Cc2cccs2)C[C@H](n2cnc3c(NCc4ccco4)ncnc32)O1	·	·	-9%	·	·	·
CNc1cc([N+](=O)[O-])ccc1N/C=C/C(=O)c1cccs1	?	33*	-17%	15%	22%	107*

High-throughput results as filed in PubChem.
